The values below come from PubChem BioAssay AID772 (SRMLSC, 2007).

The assay is described as follows: HT29 colon tumor cell growth inhibition, primary screen, imaging, high content imaging, 72 h, CellTiter-Glo (AID 772).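 On condensed nuclei: condensed means nuclear area below control median minus 1.5 SD.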 The note with it: HCS imaging cell count, at 10 µM, stronger effect = higher value; for condensed nuclei: measured here: percent cells with condensed nuclei.
The mark [1] stands for this setting: measured here: ATP CellTiter-Glo viability.

Each structure is given as a SMILES string. The whole screen tested about 3,300 compounds, of which about 20 (0.6%) were called active.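 How the source made its calls: active means growth inhibition above 90%, meaning viable cell count cut by more than 90% versus vehicle controls; inactive means growth inhibition below 90%.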 The list comes from a sample in which actives are over-represented; it also holds similar structures and randomly drawn compounds.

For `COCCCn1c2nc3ccccc3nc2c2c(=O)n(-c3ccccc3OC)c(C)nc21`, the growth inhibition is -36.8% (inactive) and the condensed nuclei was found to be 1.23%. Under setting [1], the growth inhibition is -45.7%.

As for `Cn1c(SCC(=O)NCc2ccccc2)nc2ccccc21`, the growth inhibition is 59.6% (inactive) and the condensed nuclei stood at 4.29%. In addition, the growth inhibition under setting [1] amounted to 2.57%.

As to `COc1cc2nc(N3CCN(C(=O)c4ccco4)CC3)nc(N)c2cc1OC`, the growth inhibition is 94.7% (active) and the condensed nuclei is 30.2%. The growth inhibition under setting [1] was determined as 67.4%.

For `Cc1ccc2cc(CN(C(=O)c3ccco3)c3ccccc3C)c(=O)[nH]c2c1`, the growth inhibition was -61.6% (inactive) and the condensed nuclei amounted to 2.77%. The growth inhibition under setting [1] was -59.5%.

On to `O=C(NC1CCS(=O)(=O)C1)N1CCCCC1` (stereo not drawn), for which the growth inhibition is 28.2% (inactive) and the condensed nuclei amounted to 9.88%. Under setting [1], the growth inhibition turned out to be 4.61%.

As to `COCCCNc1nc(-c2ccncc2)nc2ccccc12`, the growth inhibition was 89.9% (inactive) and the condensed nuclei amounted to 44.1%. In addition, the growth inhibition under setting [1] was 86.6%.

As to `Cc1cc(C)n(Cc2ccc(C(=O)NCCC3=CCCCC3)o2)n1`, the growth inhibition was -19.5% (inactive) and the condensed nuclei stood at 3.56%. Moreover, the growth inhibition under setting [1] was determined as 3.39%.

`C=CCc1cccc(CNc2nc3ccccc3n2C(C)C)c1O`: the growth inhibition was 95.1% (active) and the condensed nuclei was 14.6%. Besides, under setting [1], the growth inhibition turned out to be 88.3%.

On to `C=CCOC(=O)C1=C(C)NC(SCC(=O)Nc2ccc(C)c(Cl)c2)=C(C#N)C1c1ccco1` (stereo not drawn), for which the growth inhibition was 81.3% (inactive) and the condensed nuclei came out at 10.5%. For the same compound, the growth inhibition under setting [1] is 81.8%.

Regarding `COC(=O)C(NC(C)=O)(Nc1ccc(Br)cn1)C(F)(F)F` (stereo not drawn), the growth inhibition is -46.6% (inactive) and the condensed nuclei came out at 2.33%. Besides, the growth inhibition under setting [1] came out at -39%.

As for `CCOC(=O)C1CCN(C(C)=C2C(=O)c3ccccc3C2=O)CC1`, the growth inhibition was -17.6% (inactive) and the condensed nuclei amounted to 15.2%. In addition, the growth inhibition under setting [1] was -13.6%.

Turning to `CN(C)CC(O)COc1cccc(OCC(O)CN(C)C)c1` (stereo not drawn), the growth inhibition is -49% (inactive) and the condensed nuclei stood at 5.18%. Also, the growth inhibition under setting [1] is -41%.

On to `Cn1cc(Br)cc2nc(C(F)(F)F)nc1-2`, for which the growth inhibition was 1.5% (inactive) and the condensed nuclei amounted to 22.8%. Besides, the growth inhibition under setting [1] worked out at 19.5%.

As for `CCN(CC)CCN1C(=O)C(O)=C(C(=O)c2cccs2)C1c1ccccn1` (stereo not drawn), the growth inhibition was -42% (inactive) and the condensed nuclei is 3.64%. In addition, the growth inhibition under setting [1] is -45.7%.

For the compound `O=C(CN1C(=O)c2ccccc2S1(=O)=O)NCCSCc1ccco1`, the growth inhibition is 36.4% (inactive) and the condensed nuclei came to 3.38%. For the same compound, the growth inhibition under setting [1] is 6.94%.

Consider `CC1(C)CC(=O)C(C=NCC(O)c2ccccc2)=C(O)C1` (stereo not drawn), for which the growth inhibition is 1.15% (inactive) and the condensed nuclei was found to be 3.13%. Also, the growth inhibition under setting [1] came out at -3.71%.

With `Oc1ccccc1-c1nc(NCCN2CCOCC2)c2ccccc2n1`, the growth inhibition was 30.6% (inactive) and the condensed nuclei worked out at 18.9%. In addition, the growth inhibition under setting [1] was 94%.

For the compound `CCCCCCc1cc2cc(-c3nnc(-c4ccccc4O)o3)c(=O)oc2cc1O`, the growth inhibition was 23.4% (inactive) and the condensed nuclei came to 4.18%. Under setting [1], the growth inhibition came to 12.5%.

For the compound `C=CCNc1nc(-c2ccc(O)c(C(N)=O)c2)cs1`, the growth inhibition was -5% (inactive) and the condensed nuclei was determined as 8.5%. Under setting [1], the growth inhibition was 38.5%.

On to `OCCN(CCO)c1ncnc2c1sc1nc(N3CCOCC3)c3c(c12)CCCC3`, for which the growth inhibition was 49.2% (inactive) and the condensed nuclei was 17.2%. The growth inhibition under setting [1] came to 92.5%.

As to `COCCN(CCOC)C(=O)C12CCC(C)(C(=O)C1)C2(C)C` (stereo not drawn), the growth inhibition is 31.4% (inactive) and the condensed nuclei stood at 10.7%. In addition, under setting [1], the growth inhibition is -4.4%.
